# Data reported in PubChem BioAssay (NCATS).
# Records with an inconclusive call do not appear. A call without a number means that no potency is given here. Unmarked numbers belong to inactive results. Calls of active or inactive are those of the source. The call rests on the fitted dose curve; in most records, active means well fitted inhibition curve with a large enough effect; inconclusive means small, poorly fitted or top-dose-only effect; inactive means no such curve, though single readings can be large or run the other way.
# What was measured:
# [1] = system: Zika virus NS2B-NS3 protease (unlinked complex); assay: Primary screen GU Rhodamine qHTS for Zika virus inhibitors: Unlinked NS2B-NS3 protease assay (AID 1347159); further: nearly all actives have a fitted effect of over 60% in size
# Method in brief: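 Noncovalent NS2B hydrophilic domain–NS3 protease domain complex (25 nM) preincubated 15 min at room temperature with compounds (up to 114 microM) in 10 mM Tris-HCl pH 8.0, 0.01% Tween 20; 1.5 microM Rhodamine110 substrate added, fluorescence change over 15 min fitted to Hill equation.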
# [2] = system: Zika virus NS2B-NS3 protease (linked construct); assay: Primary screen NINDS Rhodamine qHTS for Zika virus inhibitors (AID 1347160); further: nearly all actives have a fitted effect of over 55% in size
# Method in brief: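 Purified linked NS2B-NS3 protease (NS2B hydrophilic domain joined to NS3 protease by flexible linker), 25 nM in 10 mM Tris-HCl pH 8.0, 0.01% Tween 20. Compounds titrated, 15 min preincubation at room temperature; 1.5 microM Rhodamine110 substrate, FITC fluorescence change over 15 min.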
# Potency means the concentration at half of the fitted maximal effect.
smiles,measurement,setting,value
CN1CC[C@@H](c2c(O)cc(O)c3c(=O)cc(-c4ccc(C(F)(F)F)cc4Cl)oc23)[C@@H]1CO,Potency,[1],inactive
same,Potency,[2],inactive
N#Cc1ccc(COC[C@H]2O[C@@H](n3c(NCc4ccc(Cl)c(Cl)c4)nc4c(N)ncnc43)[C@H](O)[C@@H]2O)cc1,Potency,[1],inactive
same,Potency,[2],inactive
CC(=O)Nc1cccc(Nc2ncnc(N3CCC(OCc4ccc(OC(F)(F)F)cc4)CC3)n2)c1C,Potency,[1],inactive
same,Potency,[2],inactive
CC(C)n1cnc2c(-c3cnc(N)nc3)nc(N3CCOCC3)nc21,Potency,[1],inactive
same,Potency,[2],inactive
Cc1c[nH]c2ncnc(N3CCC(CN)(C(=O)Nc4cccc(OC(=O)N(C)C)c4)CC3)c12,Potency,[1],inactive
same,Potency,[2],inactive
CC(C)(O)C(=O)N1CCN(c2ccc(C(F)(F)F)c(C3=C(c4c[nH]c5ccccc45)C(=O)NC3=O)c2)CC1,Potency,[1],inactive
same,Potency,[2],inactive
Cc1ccc(NC(=O)c2ccc(CN3CCNCC3)cc2)cc1Nc1nccc(-c2cccnc2)n1,Potency,[1],inactive
same,Potency,[2],inactive
Cc1nc2ccc(-n3ncc(C(=O)c4cc5ccccc5[nH]4)c3N)cc2[nH]1,Potency,[1],inactive
same,Potency,[2],inactive
COc1ccc(-c2csc(NC(=O)[C@H]3CCCCN3S(=O)(=O)c3ccc(C)cc3)n2)cc1,Potency,[1],inactive
same,Potency,[2],inactive
NC(=O)C1=CC2C3C=CC2C(OC3=O)O1 (centres undefined),Potency,[1],inactive
same,Potency,[2],inactive
CC(=O)C=C=C1C(C)(C)CC(O)CC1(C)O[C@@H]1O[C@H](CO[C@H]2OC[C@](O)(CO)[C@H]2O)[C@@H](O)[C@H](O)[C@H]1O (some centres undefined),Potency,[1],20 µM (active)
same,Potency,[2],11.2 µM (active)
COc1ccc(Cl)c(Nc2ncnc3cc(OCC4CCN(C)CC4)c(OC)cc23)c1,Potency,[1],inactive
same,Potency,[2],inactive
CC1OC(OC2C(O)COC(O[C@@H]3[C@@H](O)[C@@H](O)[C@H](OC4C(OC(=O)[C@]56CCC(C)(C)CC5C5=CCC7[C@@]8(C)C[C@H](O)[C@H](OC9OC(CO)C(O)C(O)C9O)[C@@](C)(CO)C8[C@H](O)C[C@@]7(C)[C@]5(C)CC6)OCC(O)C4O)O[C@H]3C)C2O)C(O)C(O)C1O (some centres undefined),"activity change, negative = inhibition",[1],8.24% [at 19.1 µM]
same,outcome,[2],inactive [at 10.7 µM]
Cn1ncc(Cl)c1-c1cc(C(=O)N[C@H](CN)Cc2cccc(F)c2)sc1Cl,Potency,[1],inactive
same,Potency,[2],inactive
O=C(Nc1ccc(-c2ccnc(Nc3ccc(N4CCOCC4)cc3)n2)cc1)C1CCCN1 (centres undefined),Potency,[1],inactive
same,Potency,[2],inactive
CCC(=C(c1ccc(OCCN2CCCC2)cc1)c1ccc(OCCN2CCCC2)cc1)c1ccccc1,Potency,[1],inactive
same,Potency,[2],inactive
CC(=O)N[C@H]1[C@H](O[C@H]2CC[C@@]3(C)C(CC[C@]4(C)C3CC=C3C5CC(C)(C)CC[C@]5(C(=O)O)C(O)C[C@]34C)C2(C)C)O[C@H](CO[C@@H]2O[C@H](C)[C@H](O)[C@H](O)[C@H]2O[C@@H]2OC[C@@H](O)[C@H](O)[C@H]2O)[C@@H](O)[C@@H]1O (some centres undefined),Potency,[1],inactive
same,Potency,[2],inactive
C/C=C/C1=CC2=C(CO1)C(=O)C(C)(OC(=O)c1c(C)cc(O)cc1OC)C(O)C2 (centres undefined),Potency,[1],inactive
same,Potency,[2],inactive
CCOC(=O)N1CCC(N2CCC[C@@H](NC(=O)c3ccccc3C)C2)CC1,Potency,[1],inactive
same,Potency,[2],inactive
Cc1cc(NC(=O)c2cccc(NC(=O)/C=C/CN(C)C)c2)ccc1Nc1nccc(-c2cccnc2)n1,Potency,[1],inactive
same,Potency,[2],inactive
NCC1CCN(c2nccc(-c3ccc4ccccc4c3)n2)CC1,Potency,[1],inactive
same,Potency,[2],inactive
COCC(=O)NC/C=C/c1ccc2ncnc(Nc3ccc(Oc4ccc(C)nc4)c(C)c3)c2c1,Potency,[1],inactive
same,Potency,[2],inactive
CC1(C)SCCN(S(=O)(=O)c2ccc(Oc3ccncc3)cc2)[C@H]1C(=O)NO,Potency,[1],inactive
same,Potency,[2],inactive
Cc1nc(-c2cn3c(n2)-c2ccc(-c4cnn(C(C)(C)C(N)=O)c4)cc2OCC3)n(C(C)C)n1,Potency,[1],inactive
same,Potency,[2],inactive
Cc1ccc(NC(=O)N2CCN(c3nc(N)nc4sc(-c5cccnc5)nc34)CC2)cc1,Potency,[1],inactive
same,Potency,[2],inactive
C=C1C(=O)O[C@H]2C3=C(C)CCC[C@]3(C)C(=O)C[C@@H]12,Potency,[1],inactive
same,Potency,[2],inactive
CCNC(=O)N1CCCN(c2ccc(C(=O)NCCc3ccc(Cl)cc3Cl)cc2NC(=O)c2cccc(Cl)c2)CC1,Potency,[1],inactive
same,Potency,[2],inactive
CCc1cc(C(N)=O)ccc1-n1nc(C(C)C)c2c(-n3cnc(-c4cnn(C)c4)c3)ccnc21,Potency,[1],inactive
same,Potency,[2],inactive
COc1cc2ncnc(Nc3ccc(F)c(Cl)c3)c2cc1O,Potency,[2],inactive
O=[N+]([O-])c1ccc(Oc2ccc3c(c2)CCC(c2ccccc2)O3)nc1 (centres undefined),Potency,[1],inactive
same,Potency,[2],inactive
